# Screening data (PubChem BioAssay)
# ER stress surv – ER stress cell death inhibition; CSM14.1 thapsigargin ER stress survival, ATP luminescence; relative survival (cellular ATP), % at 15 µg/mL (by protocol); 48,000 tested, 0.33% active;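 active means survival measured by cellular ATP above 50% at 15 µg/ml in the first screen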;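 further: cell death triggered by about 15 µM thapsigargin; ATP read 24 h after thapsigargin was added; plate controls were thapsigargin with DMSO for no effect and DMSO without thapsigargin for full effect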
# The depositor's hits bear a star. The entries come from a sample that favours hits as a whole.
SMILES,ER stress surv
O=C1CC(Cc2ccc(Cl)cc2)C(=O)N1c1ccc2ccccc2n1 (stereo not given),7
COc1ccc(CN2CCN(C(=O)c3ccccc3)CC2)c(OC)c1OC,1
O=C(c1cccc(Cl)c1)N1CCN(c2cccc(Cl)c2)CC1,8
COc1ccc(C2CC(=O)C3=C(C2)Nc2ccccc2NC3c2cccnc2)cc1OC (stereo not given),2
COC(=O)c1ccc(N2C(=O)c3ccc(C(=O)c4ccc5c(c4)C(=O)N(c4ccc(C(=O)OC)cc4)C5=O)cc3C2=O)cc1,7
O=C(c1cccc(C(=O)N2CCN(c3cccc(Cl)c3)CC2)c1)N1CCN(c2cccc(Cl)c2)CC1,99*
Cc1ccc2c(c1)NC(c1ccc3c(c1)OCO3)C1=C(CC(c3ccccc3)CC1=O)N2 (stereo not given),92*
O=C(COc1ccc2ccccc2c1)NCCCN1CCOCC1,-3
Cc1ccc(S(=O)(=O)N2CCN(CCN3C(=O)c4cccc5cccc(c45)C3=O)CC2)cc1[N+](=O)[O-],9
COc1ccc(CNc2ccc3c(c2)ncn3C)cc1,0
O=C(N/N=C/C=N/NC(=O)c1cc(Br)ccc1O)c1cc(Br)ccc1O,14
Cc1ccc(C(=O)Nc2ccc(S(=O)(=O)N3CCCC3)cc2)cc1,0
O=C1CCCC2=C1C(c1ccc(O)cc1)Nc1ccc(C(=O)c3ccccc3)cc1N2 (stereo not given),-4
O=C(CCNC(=O)/C(=C\c1ccccc1)NC(=O)c1ccco1)OCc1ccccc1,8
Cc1ccc(C(=O)c2ccc(Br)cc2)cc1S(=O)(=O)Nc1cccc(C(=O)O)c1,11
C/C(=N\NC(=O)c1cc2ccccc2cc1O)c1ccco1,4
CCOC(=O)/C(C(C)=O)=C(\C=C\N(C)C)N(C)C,-7
COc1ccc(NC(=O)c2c(C)c(-c3ccc(C)cc3)nc3ccccc23)c(OC)c1,68*
Cc1ccc(NC(=O)c2ccc3ccccc3c2)c([N+](=O)[O-])c1,3
COc1ccc(C2CC(=O)C3=C(C2)Nc2ccccc2NC3c2c(F)cccc2Cl)cc1 (stereo not given),1
COc1cccc(CN2CCN(C(=O)C(c3ccccc3)c3ccccc3)CC2)c1OC,10
CCCCOc1ccccc1C1Nc2ccccc2NC2=C1C(=O)CC(c1ccccc1)C2 (stereo not given),53*
COc1cccc(N2C(=O)C(=O)/C(=C(\O)c3ccccc3)C2c2ccccc2Cl)c1 (stereo not given),8
COc1ccc(COC(=O)C2=C(C)NC(=O)NC2c2ccc3c(c2)OCO3)cc1 (stereo not given),7
COc1cccc(C2=NN(C(=O)c3ccc(C(C)(C)C)cc3)C(O)(C(F)(F)F)C2)c1 (stereo not given),1
SMILES,ER stress surv
Cc1ccc(N2NC(=O)/C(=C/c3ccc(Cl)cc3)C2=O)cc1,1
CCOC(=O)c1c(NC(=O)c2ccc(C(=O)c3ccccc3)cc2)sc2c1CCC2,7
O=C1CCCC2=C1C(c1ccc(F)cc1)Nc1ccc(C(=O)c3ccccc3)cc1N2 (stereo not given),4
CC(C)c1ccccc1NC(=O)COc1ccc2ccccc2c1,-1
O=C(Nc1cccc2ccccc12)C1C2CCC3C(CCC21)C3(Cl)Cl (stereo not given),2
CCOc1cc(C2Nc3ccccc3NC3=C2C(=O)CC(c2ccc(OC)cc2)C3)cc(Br)c1O (stereo not given),64*
COc1ccc(C(=O)N2c3ccccc3N(Cc3ccccc3)C(=O)C2(C)C)cc1,110*
CC1(c2ccccc2)CC(C)(C)N(C(N)=O)c2ccccc21 (stereo not given),2
CCOc1cccc(C2Nc3ccccc3NC3=C2C(=O)CC(c2ccc(OC)cc2)C3)c1 (stereo not given),106*
CC(Oc1cccc(Cl)c1)C(=O)Nc1cc([N+](=O)[O-])ccc1Cl (stereo not given),11
O=C(C1CC1c1ccccc1)N1CCN(C(c2ccccc2)c2ccccc2)CC1 (stereo not given),104*
CCn1c2ccccc2c2cc(C3C(C(=O)OCC4CCCO4)=C(C)NC4=C3C(=O)CCC4)ccc21 (stereo not given),96*
Cc1cc2nc3s/c(=C\c4ccc(-c5ccc(Cl)c([N+](=O)[O-])c5)o4)c(=O)n3c2cc1C,-2
COc1ccc(C(=O)Nc2nc(C34CC5CC(CC(C5)C3)C4)cs2)cc1,8
O=C1CC(c2ccccc2)CC2=C1C(c1cc(Br)ccc1F)Nc1ccccc1N2 (stereo not given),80*
COc1ccc(C2CC(=O)C3=C(C2)Nc2ccccc2NC3c2ccc(Br)s2)cc1 (stereo not given),85*
COc1ccc(NC(=O)C(=O)N/N=C/c2ccc(OC)c(OC)c2)cc1,16
CCOC(=O)c1c(C)nc(C)c(C(=O)OCC)c1-c1ccccc1,4
CCC(=O)NNC(=O)c1cc(=O)[nH]c2ccccc12,-3
CCOC(=O)COc1ccccc1/C=C1\C(=O)NC(=O)N(c2ccc(Br)c(C)c2)C1=O,-1
Cc1cc(F)ccc1NCc1ccccn1,-3
O=C(NCc1ccncc1)c1cccs1,18
COc1ccc(C(=O)NCCOc2ccccc2OC)cc1OC,-3
O=C(COc1ccc2ccccc2c1)Nc1ccc(Cl)c(Cl)c1,0
Cc1ccc(N(Cc2ccc(C(=O)N/N=C/c3ccc(OC4CSC4)cc3)cc2)S(C)(=O)=O)cc1C,43
SMILES,ER stress surv
COC(=O)c1ccccc1NC(=O)c1ccc(CN2CCN(c3ccccc3)CC2)cc1,4
COc1ccc(CN2CCN(C(=O)c3cccs3)CC2)cc1OC,-9
CCC(=O)N1c2ccccc2NC2=C(C(=O)CC(c3ccc(OC)cc3)C2)C1c1ccccc1 (stereo not given),-1
Cc1cc(N2C(=O)NC(=O)/C(=C\C=C\c3ccco3)C2=O)ccc1Br,2
COc1ccc(N2C(=O)c3ccccc3NC2c2ccc(OC)c(CN3C(=O)c4ccccc4C3=O)c2)cc1 (stereo not given),10
Cc1cc(C)c(OCCCCn2ccnc2)c(C)c1,-4
CCOc1ccc(C2Nc3ccccc3NC3=C2C(=O)CC(c2ccccc2)C3)cc1 (stereo not given),100*
CCc1nc2ccccc2n1CC(O)COC1CCCCC1 (stereo not given),4
COc1ccc(C2CC(=O)C3=C(C2)Nc2ccccc2NC3c2ccc3ccccc3c2)cc1 (stereo not given),50*
COc1ccc(C(=O)N/C(=C\c2ccccc2)C(=O)NCCCN(C)C)cc1,-1
O=C1NN(c2ccc(I)cc2)C(=O)/C1=C\c1ccc(F)cc1,4
CC1(C)C(=O)N(Cc2ccccc2)c2ccccc2N1C(=O)c1ccc([N+](=O)[O-])cc1,4
O=c1[nH]c(=O)n(-c2ccccc2Cl)c(O)c1C=Nc1cccc(Cl)c1,8
COc1ccc(C2Nc3ccccc3C(=O)N2c2ccccc2)cc1CN1C(=O)c2ccccc2C1=O (stereo not given),5
COC(=O)c1cccc(NC(=O)c2cc[n+](C)cc2)c1,0
Clc1cc2c(cc1CSc1nc3ccccc3[nH]1)OCO2,3
C(=Nc1ccc2c(c1)ncn2-c1ccccc1)c1c[nH]c2ccccc12,40
O=C1CC(c2ccccc2)CC2=C1C(c1ccco1)Nc1ccccc1N2 (stereo not given),2
CCOC(=O)c1c(C)nc(C)c(C(=O)OCC)c1-c1cccc(NC(=O)c2ccc(F)cc2)c1,115*
CCOC(=O)c1c(C)nc2n(/N=C/c3ccccc3[N+](=O)[O-])c3ccccc3n12,4
COCCNC(=O)c1cc2nc(-c3ccc(Cl)c(Cl)c3)cc(C(F)(F)F)n2n1,4
CCOc1ccc(C(=O)Nc2ccc(Cl)c(-c3nc4ccccc4[nH]3)c2)cc1Cl,65*
Cc1ccnc(NC(=O)C(c2ccccc2)c2ccccc2)c1,86*
COc1ccc(C(=O)NCCOc2ccccc2F)cc1OC,10
